The source made the active and inactive calls. The calls were made as follows: active = hit-call score of the fitted dose curve at least 0.9, where 1 is the maximum; inactive = score below 0.9.

The nature of the assay: BSK_LPS_PGE2: BioMAP Diversity Plus: LPS Assay for Prostaglandin E2 (PGE2) Biomarker Activity (AID 2283082). The following applies: primary human HUVEC with PBMC; actives raise or lower the signal. The gist of the method: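 HUVEC plus PBMC co-culture stimulated with LPS; secreted PGE2 quantified by ELISA 24 h after chemical dosing. Activity fitted bidirectionally against DMSO as negative control and baseline; parallel SRB total-protein staining served as cytotoxicity check.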
Usually AC50 stands for the concentration giving half of the maximal activity seen. Consider `c1ccc(-c2cccc(-c3ccccc3)c2)cc1`, for which the AC50 is 750 nM (active).
As for `Cc1c([N+](=O)[O-])c(C)c([N+](=O)[O-])c(C(C)(C)C)c1[N+](=O)[O-]`, the outcome was inactive.
Same read-out and setting: under `CCCCN(CCCC)C(=S)[S-].CCCCN(CCCC)C(=S)[S-].[Ni+2]` stands “inactive”; under `O=C(CCl)NCO`, “inactive”; under `Cc1cc(Cl)ccc1N`, “inactive”.
On the same count and under the same terms, under `Oc1cc(Cl)c(Cl)cc1Cl` stands “inactive”; under `CCOC(=O)CCN(SN(C)C(=O)Oc1cccc2c1OC(C)(C)C2)C(C)C`, “inactive”; under `CCCCOC(=O)COC(=O)c1ccccc1C(=O)OCCCC`, “inactive”.
For the molecule `N#CCCC(Br)(C#N)CBr` (centres undefined), the outcome was inactive.

The values above are taken from PubChem BioAssay (EPA / NIEHS).
